The results in this text go back to ChEMBL document CHEMBL3988442, “University of Dundee, Small-Polar-MMV Screening Library” (2021).

For some of these results: Potency and affinity values are given separately.

Holding throughout (parameters): scale not given: direction of the effect not stated beside the values
Test [1] deals with Protein translocase subunit SecA (Escherichia coli (strain K12)) (UniProt P10408). Briefly: Assay to Identify E. coli SecA ATPase Inhibitors. It counts as functional. To be noted: 30 µM.
Test [2] deals with T1, Ubiquitin-activating enzyme e1, putative (Leishmania donovani (strain BPK282A1)) (UniProt E9BSI1).
T1 sequence (whole entry): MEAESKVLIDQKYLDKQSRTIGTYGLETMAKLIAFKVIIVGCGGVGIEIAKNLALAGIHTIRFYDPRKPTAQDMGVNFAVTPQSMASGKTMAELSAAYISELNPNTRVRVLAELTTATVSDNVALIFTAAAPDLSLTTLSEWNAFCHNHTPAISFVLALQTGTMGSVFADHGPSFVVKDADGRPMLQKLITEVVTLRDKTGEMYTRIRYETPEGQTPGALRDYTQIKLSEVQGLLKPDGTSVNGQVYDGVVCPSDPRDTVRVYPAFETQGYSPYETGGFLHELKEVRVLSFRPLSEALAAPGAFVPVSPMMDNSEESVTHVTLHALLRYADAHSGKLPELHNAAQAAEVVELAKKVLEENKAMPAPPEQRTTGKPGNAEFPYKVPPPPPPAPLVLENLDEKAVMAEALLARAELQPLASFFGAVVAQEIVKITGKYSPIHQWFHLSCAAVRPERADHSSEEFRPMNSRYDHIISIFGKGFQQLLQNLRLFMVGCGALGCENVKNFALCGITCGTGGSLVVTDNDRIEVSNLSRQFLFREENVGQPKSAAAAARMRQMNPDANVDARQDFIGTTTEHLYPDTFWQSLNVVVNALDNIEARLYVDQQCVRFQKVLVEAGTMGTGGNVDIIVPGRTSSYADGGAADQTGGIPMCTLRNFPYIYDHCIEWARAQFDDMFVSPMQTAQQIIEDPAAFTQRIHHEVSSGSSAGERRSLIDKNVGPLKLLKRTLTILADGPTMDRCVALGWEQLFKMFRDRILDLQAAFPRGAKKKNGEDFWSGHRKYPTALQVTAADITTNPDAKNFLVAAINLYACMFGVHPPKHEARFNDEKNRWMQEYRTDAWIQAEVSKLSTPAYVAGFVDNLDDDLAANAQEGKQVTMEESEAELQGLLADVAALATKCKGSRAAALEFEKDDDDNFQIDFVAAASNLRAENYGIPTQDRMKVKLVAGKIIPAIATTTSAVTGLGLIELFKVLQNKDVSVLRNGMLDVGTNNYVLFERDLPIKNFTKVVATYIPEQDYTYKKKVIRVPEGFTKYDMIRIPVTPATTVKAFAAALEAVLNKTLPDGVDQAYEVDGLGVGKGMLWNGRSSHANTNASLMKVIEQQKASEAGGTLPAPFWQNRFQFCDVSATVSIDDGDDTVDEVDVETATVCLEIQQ
Description: Leishmania donovani Ubiquitin Activating Enzyme (LdE1). It counts as functional. To be noted: 30 µM.

For test [3], the target named is AMP-activated protein kinase, AMPK (Homo sapiens) (UniProt P54646+O43741+P54619+Q9UGJ0+Q9Y478+Q13131+Q9UGI9). Description: AMP-dependent Kinase enzyme assay. An in vitro enzyme assay that detects ADP turnover that is directly proportional to AMPK activity. This uses naive AMPK that is activated during the assay with MK-8722. To be noted: 30 µM. It counts as functional.

The target in test [4] is Sialic acid-binding Ig-like lectin 9 (Homo sapiens) (UniProt Q9Y336). Description: Hs-Siglec9 ALPHAscreen SOP 20170721. The following applies: 10 µM.
The next test relates to Trypanosoma cruzi. Description: Trypanosoma cruzi phosphomannomutase and mannose-1-phosphate guanylyltransferase assay. To be noted: 10 µM. It is filed as functional.
The target in test [5] is T2, Arginase-2, mitochondrial (Homo sapiens) (UniProt P78540).
T2 sequence (whole entry): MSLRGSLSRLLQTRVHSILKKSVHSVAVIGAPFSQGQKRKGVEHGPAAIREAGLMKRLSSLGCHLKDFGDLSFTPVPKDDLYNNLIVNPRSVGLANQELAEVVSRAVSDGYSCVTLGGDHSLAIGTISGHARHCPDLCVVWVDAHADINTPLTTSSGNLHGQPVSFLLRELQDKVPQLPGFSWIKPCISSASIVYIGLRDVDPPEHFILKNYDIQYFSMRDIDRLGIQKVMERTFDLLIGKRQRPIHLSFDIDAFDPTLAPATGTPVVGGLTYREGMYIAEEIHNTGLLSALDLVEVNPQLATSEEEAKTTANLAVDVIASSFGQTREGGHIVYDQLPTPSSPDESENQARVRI
Description: in vitro enzyme assay to detect the production of urea directly proportional to the activity of Arginase II. Also: in the data most compounds retested in dose-response had high values. It counts as functional. The following applies: 33.3 µM.

Test [6] concerns the target T3, Proteasome subunit beta (Trypanosoma cruzi) (UniProt O96673).
T3 sequence (whole entry): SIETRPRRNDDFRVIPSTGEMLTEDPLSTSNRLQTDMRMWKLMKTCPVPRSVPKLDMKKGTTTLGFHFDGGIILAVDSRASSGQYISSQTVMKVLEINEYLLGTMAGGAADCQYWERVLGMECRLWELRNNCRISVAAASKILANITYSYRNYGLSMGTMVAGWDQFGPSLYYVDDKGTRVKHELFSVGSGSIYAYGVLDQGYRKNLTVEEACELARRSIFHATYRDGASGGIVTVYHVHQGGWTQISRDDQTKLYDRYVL
Description: Trypanosoma cruzi proteasome chymotrypsin-like activity (TcProtChymo) assay. Also: in the data most compounds retested in dose-response had high values. It is filed as functional. To be noted: 9.37 µM.

For the next test, the species on record is Homo sapiens. Briefly: To identify inhibition of the IFN signalling (Jak-Stat) pathway via expression of an eGFP reporter gene under the control of an IFN-stimulated response element (ISRE) containing MxA promoter. It counts as functional. To be noted: 30 µM. (Reporter assays use an easily measured gene product as a stand-in for the process of interest.)

Test [7] has as its target T4, Tyrosyl-tRNA synthetase, putative (Trypanosoma cruzi (strain CL Brener)) (UniProt Q4DSP6).
T4 sequence (whole entry): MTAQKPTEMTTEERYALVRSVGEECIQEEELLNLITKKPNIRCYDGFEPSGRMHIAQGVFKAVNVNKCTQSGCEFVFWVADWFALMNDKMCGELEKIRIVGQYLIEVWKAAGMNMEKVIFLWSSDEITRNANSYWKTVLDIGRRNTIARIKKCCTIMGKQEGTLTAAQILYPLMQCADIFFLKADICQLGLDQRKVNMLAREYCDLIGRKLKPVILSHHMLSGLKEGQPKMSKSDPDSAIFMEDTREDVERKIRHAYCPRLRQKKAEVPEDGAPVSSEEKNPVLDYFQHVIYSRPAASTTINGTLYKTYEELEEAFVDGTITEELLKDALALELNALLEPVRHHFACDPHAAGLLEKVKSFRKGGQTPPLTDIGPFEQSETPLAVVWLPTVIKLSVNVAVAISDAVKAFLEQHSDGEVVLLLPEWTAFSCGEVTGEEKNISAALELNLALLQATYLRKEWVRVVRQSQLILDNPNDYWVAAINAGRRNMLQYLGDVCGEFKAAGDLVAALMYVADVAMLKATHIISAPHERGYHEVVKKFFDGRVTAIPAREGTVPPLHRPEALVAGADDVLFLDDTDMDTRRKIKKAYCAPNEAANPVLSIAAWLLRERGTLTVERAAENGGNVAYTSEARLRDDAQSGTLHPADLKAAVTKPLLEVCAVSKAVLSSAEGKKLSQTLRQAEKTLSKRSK
Briefly: Trypanosoma cruzi tyrosyl tRNA synthetase (TcYRS) _High Tyrosine SOP. Also: in the data most compounds retested in dose-response had high values. The following applies: 30 µM. It counts as functional.

Test [8] has as its target T4, Tyrosyl-tRNA synthetase, putative (Trypanosoma cruzi (strain CL Brener)). Description: Trypanosoma cruzi tyrosyl tRNA synthetase (TcYRS) SOP. The following applies: 30 µM. It is filed as functional.
The target of test [9] is Chromo domain-containing protein 1 (Saccharomyces cerevisiae (strain ATCC 204508 / S288c) (Baker's yeast)) (UniProt P32657). Briefly: ScCHD-1 Enzyme Inhibition Assay. Also: in the data most compounds retested in dose-response had high values. It is filed as functional. To be noted: 30 µM.
Sequence of Chromo domain-containing protein 1 (Saccharomyces cerevisiae (strain ATCC 204508 / S288c) (Baker's yeast)) (P32657 whole entry, the tested form may be a part): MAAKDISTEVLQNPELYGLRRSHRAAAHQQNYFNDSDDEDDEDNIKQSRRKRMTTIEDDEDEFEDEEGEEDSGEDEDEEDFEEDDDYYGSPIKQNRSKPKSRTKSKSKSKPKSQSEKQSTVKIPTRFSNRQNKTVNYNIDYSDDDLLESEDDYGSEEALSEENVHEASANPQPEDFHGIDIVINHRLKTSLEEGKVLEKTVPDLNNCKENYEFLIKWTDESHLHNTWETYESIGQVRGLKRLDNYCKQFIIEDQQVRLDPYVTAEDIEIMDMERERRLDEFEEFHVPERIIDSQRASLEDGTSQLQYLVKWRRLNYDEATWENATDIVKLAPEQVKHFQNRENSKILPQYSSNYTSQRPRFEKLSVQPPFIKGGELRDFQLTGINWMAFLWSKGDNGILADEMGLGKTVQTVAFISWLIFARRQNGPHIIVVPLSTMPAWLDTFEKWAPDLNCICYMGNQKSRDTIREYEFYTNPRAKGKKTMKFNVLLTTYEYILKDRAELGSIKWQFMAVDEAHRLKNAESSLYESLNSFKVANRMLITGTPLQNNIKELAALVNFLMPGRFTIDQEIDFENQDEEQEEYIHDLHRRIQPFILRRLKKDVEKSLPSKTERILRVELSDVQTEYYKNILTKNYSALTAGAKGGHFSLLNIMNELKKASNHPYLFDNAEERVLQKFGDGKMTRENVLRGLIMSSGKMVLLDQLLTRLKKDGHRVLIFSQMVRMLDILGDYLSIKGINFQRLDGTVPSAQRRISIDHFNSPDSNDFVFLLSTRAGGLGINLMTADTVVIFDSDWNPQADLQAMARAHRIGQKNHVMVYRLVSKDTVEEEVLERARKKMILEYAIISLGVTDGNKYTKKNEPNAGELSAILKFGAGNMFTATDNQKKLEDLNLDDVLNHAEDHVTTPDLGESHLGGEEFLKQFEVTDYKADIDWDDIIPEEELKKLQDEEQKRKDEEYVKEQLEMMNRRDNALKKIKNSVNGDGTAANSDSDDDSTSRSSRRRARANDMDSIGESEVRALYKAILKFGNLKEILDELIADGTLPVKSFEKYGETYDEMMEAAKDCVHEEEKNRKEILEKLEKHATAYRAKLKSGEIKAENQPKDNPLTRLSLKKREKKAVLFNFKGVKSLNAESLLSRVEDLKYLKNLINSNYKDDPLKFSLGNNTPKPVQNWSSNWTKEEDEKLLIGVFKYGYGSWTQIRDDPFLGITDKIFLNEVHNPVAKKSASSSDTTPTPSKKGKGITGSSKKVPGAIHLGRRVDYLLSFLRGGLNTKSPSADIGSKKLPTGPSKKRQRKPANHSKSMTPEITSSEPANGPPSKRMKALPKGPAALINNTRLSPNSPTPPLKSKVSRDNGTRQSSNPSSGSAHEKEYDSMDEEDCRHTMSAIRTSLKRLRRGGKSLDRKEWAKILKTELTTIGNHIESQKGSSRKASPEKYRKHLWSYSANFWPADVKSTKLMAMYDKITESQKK

Sequence of Sialic acid-binding Ig-like lectin 9 (Homo sapiens) (Q9Y336 whole entry): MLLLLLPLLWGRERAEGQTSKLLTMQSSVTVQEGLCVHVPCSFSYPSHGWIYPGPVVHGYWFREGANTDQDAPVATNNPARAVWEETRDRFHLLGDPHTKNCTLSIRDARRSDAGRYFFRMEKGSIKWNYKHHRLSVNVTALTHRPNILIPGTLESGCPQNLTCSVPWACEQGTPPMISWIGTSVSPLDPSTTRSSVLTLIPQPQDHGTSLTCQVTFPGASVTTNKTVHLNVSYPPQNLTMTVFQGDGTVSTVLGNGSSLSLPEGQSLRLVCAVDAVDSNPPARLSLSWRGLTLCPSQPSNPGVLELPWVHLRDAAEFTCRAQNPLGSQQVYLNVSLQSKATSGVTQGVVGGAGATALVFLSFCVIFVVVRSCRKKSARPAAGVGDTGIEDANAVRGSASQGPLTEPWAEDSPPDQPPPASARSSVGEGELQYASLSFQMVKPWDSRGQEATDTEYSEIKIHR
Sequence of Protein translocase subunit SecA (Escherichia coli (strain K12)) (P10408 whole entry): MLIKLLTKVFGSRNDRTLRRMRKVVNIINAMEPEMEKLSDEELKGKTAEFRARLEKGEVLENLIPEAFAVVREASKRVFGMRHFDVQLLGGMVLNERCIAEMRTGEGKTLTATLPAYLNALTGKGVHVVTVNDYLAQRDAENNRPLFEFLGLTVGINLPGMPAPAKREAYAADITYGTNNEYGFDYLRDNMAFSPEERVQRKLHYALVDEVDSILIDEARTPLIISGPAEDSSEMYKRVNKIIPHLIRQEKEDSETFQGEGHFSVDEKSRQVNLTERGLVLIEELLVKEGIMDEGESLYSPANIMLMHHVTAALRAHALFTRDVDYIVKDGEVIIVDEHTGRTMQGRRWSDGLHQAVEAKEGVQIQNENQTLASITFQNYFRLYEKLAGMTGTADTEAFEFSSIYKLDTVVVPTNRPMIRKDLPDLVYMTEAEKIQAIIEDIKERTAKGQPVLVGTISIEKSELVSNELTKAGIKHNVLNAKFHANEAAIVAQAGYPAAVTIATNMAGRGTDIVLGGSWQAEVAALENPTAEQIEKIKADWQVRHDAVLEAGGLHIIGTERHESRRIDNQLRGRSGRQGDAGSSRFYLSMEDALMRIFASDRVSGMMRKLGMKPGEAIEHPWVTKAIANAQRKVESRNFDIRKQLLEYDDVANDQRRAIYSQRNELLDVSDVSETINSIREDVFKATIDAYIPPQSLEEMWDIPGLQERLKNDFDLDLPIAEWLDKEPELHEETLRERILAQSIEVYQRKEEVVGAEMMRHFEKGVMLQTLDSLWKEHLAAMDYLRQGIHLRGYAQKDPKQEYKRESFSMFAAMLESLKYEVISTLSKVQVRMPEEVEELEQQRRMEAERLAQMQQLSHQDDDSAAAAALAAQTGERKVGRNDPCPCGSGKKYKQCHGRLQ

As to `Cc1nc(C2CCCN(C(=O)c3cccc4c3OCO4)C2)no1` (stereo unspecified), the Percent Effect is -0.923% in test [1]; 11.4% in test [2]; 6.75% in [3]; 0.303% in test [4]; -5.03% in the test on Trypanosoma cruzi; -3.23% in [5]. Besides, the Percent Effect is 19.9% in test [6]; 3.42% in the test filed under Homo sapiens; 4.17% in test [7]; 10.1% in [8]; -23.7% in test [9].

With `CCOc1nnc(CN(C)C2CCCN(c3cccnn3)C2)s1` (stereo unspecified), the Percent Effect in test [1] is -2.38%; in test [2], 10.5%; in test [3] it was -2.62%; in test [4] it was -6.38%; with Trypanosoma cruzi, 7.5%; in test [5] it was -11.8%. The Percent Effect in test [6] was 17.9%; in the test listed under Homo sapiens it was -12.4%; in [7], 7.45%; in [8], 18.2%; in test [9], -4.02%.

For `O=C(c1n[nH]c2ccccc12)N1CCCC1c1noc(C2CC2)n1` (stereo unspecified), the Percent Effect is -4.36% in test [1]; 7.59% in test [2]; -0.141% in [3]; 0.249% in test [4]; 8.4% with Trypanosoma cruzi; 5.32% in test [5]. In addition, the Percent Effect in test [6] is 1.39%; in the test filed under Homo sapiens, -4.43%; in test [7] it was 4.43%; in [8] it was 13.9%; in test [9] it was -5.81%.

On to `CCc1noc(CN2CCCN(C(N)=O)CC2)n1`, for which the Percent Effect in test [1] is -0.23%; in [2], 0%; in test [3], 5.45%; in [4] it was 11.3%; in the test with Trypanosoma cruzi it was -6.7%; in test [5], 4.94%. For the same molecule, the Percent Effect was 5.98% in test [6]; 21.4% in the test listed under Homo sapiens; -1.48% in test [7]; -8.86% in test [8]; -6.21% in test [9].

Regarding `O=C(NCCn1ccnc1)c1ccn(-c2cccc(F)c2)n1`, the Percent Effect in [1] is -6.24%; in test [2], 15.8%; in test [3] it was -0.288%; in [4], -5.43%; in the test on Trypanosoma cruzi, -11.1%; in test [5], -0.719%. The Percent Effect in test [6] was 2.28%; in the test listed under Homo sapiens, -0.954%; in test [7], 0.493%; in [8], 3.7%; in test [9], -2.98%.

Consider `CC(CNC(=O)c1cccnc1Oc1cccnc1)N(C)C` (stereo unspecified), for which the Percent Effect in [1] was -0.805%; in [2], 18.9%; in test [3], -3.66%; in test [4], 10.5%; in the test with Trypanosoma cruzi it was 6.56%; in [5], 10%. The Percent Effect in test [6] was 12.9%; in the test filed under Homo sapiens it was 4.67%; in test [7], 4.76%; in test [8], 17.1%; in test [9] it was -1.51%.

On to `c1cnnc(N2CCCC2CNc2ncnc3c2CCC3)c1` (stereo unspecified), for which the Percent Effect was -5.27% in test [1]; 1.27% in [2]; 4.89% in test [3]; -6.25% in test [4]; -1.95% in the test with Trypanosoma cruzi; 3.66% in test [5]. Besides, the Percent Effect is 1.54% in test [6]; -1.2% in the test filed under Homo sapiens; 11.5% in test [7]; 15.2% in test [8]; 1.39% in [9].

On to `Cc1nc(CN2CCCC2c2nc(C(C)C)no2)cs1` (stereo unspecified), for which the Percent Effect in [1] is -3.44%; in test [2], 18.1%; in [3], -18.2%; in test [4] it was 15.3%; in the test with Trypanosoma cruzi, 3.79%; in [5] it was 5.3%. Further, the Percent Effect is 9.47% in [6]; -11.9% in the test filed under Homo sapiens; 5.26% in [7]; 12.8% in test [8]; -5.13% in [9].

For `Cc1cnn(CC(C)NCc2csc(-c3ccco3)n2)c1` (stereo unspecified), the Percent Effect in test [1] is -3.81%; in test [2], -3.8%; in test [3], 10.6%; in [4], -3.77%; with Trypanosoma cruzi, -5.44%; in [5], -3.66%. Moreover, the Percent Effect in test [6] was 10.1%; in the test listed under Homo sapiens, 18.9%; in test [7], 11.5%; in test [8], 2.53%; in test [9] it was -23.7%.

Consider `Cc1cc(C)n(CC2CN(CC(=O)NC3CCCC3)CCO2)n1` (stereo unspecified), for which the Percent Effect in test [1] was -8.44%; in test [2], 7.79%; in test [3], 2.32%; in test [4], -3.15%; in the test on Trypanosoma cruzi, -8.24%; in test [5], -0.712%. In addition, the Percent Effect in test [6] was 2.03%; in the test filed under Homo sapiens, 32.3%; in test [7], 1.94%; in [8], 2.44%; in test [9], -5.73%.

Regarding `CC(C)OCc1ncn2c1CN(Cc1ccc(F)cc1)CCC2`, the Percent Effect in [1] is -4.79%; in test [2], 8.11%; in [3], 2.07%; in [4], 2.94%; in the test with Trypanosoma cruzi, -4.79%; in [5], -6.05%. The Percent Effect in test [6] is 22%; in the test filed under Homo sapiens, -10.1%; in test [7] it was 3.24%; in test [8] it was 12.8%; in [9], -0.808%.
